Assay results from PubChem BioAssay AID602141 (Sanford-Burnham Center for Chemical Genomics, 2011).
Screen size: about 360,000 compounds; about 1,300 (0.36%) were called active. Shown is part of a subset that was picked to be rich in actives. A number with no mark means an inactive call.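 Rule for the calls: active = corrected activity change at or below -50% at 5 µM; inactive = the rest.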

Experiment: KKLEB cell viability reduction – uHTS, fluorescence assay plates, cytotoxicity control for CF NF-kB inhibitor project, primary screen (AID 602141)
Details: KKLEB CF airway cells viability, ATPlite luminescence, overnight; at 5 µM; stronger effect = lower value; cells stimulated with P. aeruginosa culture filtrate

With Cc1cccc(-n2ncc(Cl)c(Cl)c2=O)c1 the activity change (cytotoxicity) was -97.1% (active).
For COc1ccc(NC(=O)/C(Cl)=C(/Cl)S(=O)Cc2ccc(C)cc2)cn1 (stereo not given), the activity change (cytotoxicity) was -105% (active).
For CN(CC(=O)NNC(=O)CNC(=O)c1ccccc1Cl)S(=O)(=O)c1ccc(Cl)cc1, the activity change (cytotoxicity) was -61.3% (active).
In the case of c1ccc(CSc2ncnc3c2sc2nc(N4CCOCC4)c4c(c23)CCCC4)cc1, the activity change (cytotoxicity) is reported as -51% (active).
With O=[N+]([O-])c1cc(S(=O)(=O)Nc2cccc(Cl)c2)ccc1N=Nc1c(O)[nH]c2ccccc12 the activity change (cytotoxicity) was -80% (active).
In the case of O=C(OC12CC3CC(CC(C3)C1)C2)c1ccc(NCc2cc(O)ccc2O)cc1, the activity change (cytotoxicity) is reported as -63.4% (active).
In the case of O=C(Nc1cccc2ccccc12)c1[nH]c(-c2ccccc2)c2c1C(=O)N(C1CC1)C2=O, the activity change (cytotoxicity) is reported as -52.9% (active).
With COc1ccc(-c2cc(C(F)(F)F)nc(S(C)(=O)=O)n2)cc1OC the activity change (cytotoxicity) was -78.4% (active).
In the case of CC(C)OC(=O)c1ccc(NCc2cc(O)ccc2O)cc1Cl, the activity change (cytotoxicity) is reported as -51.3% (active).
For Oc1ccc(Br)cc1/C=N/Nc1ccccn1, the activity change (cytotoxicity) was -94.7% (active).
In the case of COc1cccc2c1C(=O)c1c(O)c3c(c(O)c1C2=O)CC(O)(C(C)=NNC(=O)c1ccc(Cl)c(Cl)c1)CC3OC1CC(N)C(O)C(C)O1 (stereo not given), the activity change (cytotoxicity) is reported as -53.3% (active).
In the case of Oc1cccc2ccc(/C=C/c3ccc(Br)s3)nc12, the activity change (cytotoxicity) is reported as -93.8% (active).
In the case of CCOC(=O)c1c(C)[nH]c2c1-c1ccccc1C(=O)C2=O, the activity change (cytotoxicity) is reported as -91.6% (active).

In order of rising activity change (cytotoxicity):
1. COc1ccc(NC(=O)C2Cc3c(-c4ccc5c(c4)OCO5)ccnc3O2)cn1 (stereo not given)  -19.2%
2. COc1ccc(C2SCCN2S(=O)(=O)c2ccccc2)cc1OC (stereo not given)  -14.9%
3. O=C(Nc1ccc(Br)cc1)c1cc(S(=O)(=O)Nc2ccccn2)ccc1Cl  -6.3%
4. O=C(NCCN1C(=O)S/C(=C\c2cccnc2)C1=O)c1ccc(S(=O)(=O)N2CCCC2)cc1  -6.2%
5. CCOC(=O)C1(Cc2cccc(OC)c2)CCN(Cc2csc(C(C)=O)c2)CC1  -6%
6. COc1ccc(-c2c(C#Cc3ccsc3)c3cc(-c4ccc(CN5CCOCC5)cc4)ccc3n2C)cc1  -4.5%
7. COC(=O)c1ccc(CNC(=O)C2CCC(=O)N(Cc3ccccn3)C2)cc1 (stereo not given)  -4.5%
8. CC(=O)NC(C(=O)NCC(N)=O)C(C)C (stereo not given)  -4.4%
9. O=C(CCN1CCCCC1)N=Nc1c(O)[nH]c2ccccc12  -4.3%
10. Cn1c(CCNS(=O)(=O)c2ccc(F)cc2)nnc1SCc1cccnc1  -4.1%
11. O=C(CC1CCCCC1)Nc1c2c(nn1-c1ccc(F)cc1)CS(=O)(=O)C2  -3.9%
12. COCCN(C(=S)Nc1ccccc1OC)C1CCN(C(C)C)CC1  -3.5%
13. O=C(NCc1ccncc1)c1ccc(NS(=O)(=O)c2cccc([N+](=O)[O-])c2)cc1  -3%
14. CC(C)NC(=O)C1(C)CCCCCN1C(=O)c1ccc(-c2ccccc2)cc1 (stereo not given)  -2%
15. O=S(=O)(c1ccccc1)c1nc(Cc2ccccc2)oc1N1CCOCC1  -0.9%
16. COc1ccc(C2=NO[C@@H]3C(=O)N(Cc4ccccc4)C(=O)[C@H]23)cc1OC  -0.3%
17. COc1ccc(C2CC(=O)C=C(NCC3CCCO3)C2)cc1 (stereo not given)  0%
18. CC(CN1CCCCC1)OC(=O)c1ccccc1Cl (stereo not given)  0.5%
19. CC[C@]12c3[nH]c4cc(CCC(=O)N(C)C)ccc4c3CCN1C(=O)[C@@H](CC(=O)NCCCn1ccnc1)C[C@@H]2C(=O)N1CCN(C(=O)C2CC2)CC1  0.6%
20. O=C(Nc1cccc2ccccc12)NC1CC1  1%
21. C=CCn1c(C2CC(=O)N(c3ccc(C)cc3)C2)nc2ccccc21 (stereo not given)  1.2%
22. Cc1c(CCO)c(=O)[nH]n1C(=O)c1c(F)cccc1F  1.8%
23. CCCNC(=O)CCn1cc(-c2ccc(OC)cc2)nc1CCN  2.3%
24. COC(=O)C1=C(NC(=O)C(C)(C)C)CCS1  2.3%
25. COc1cccc(NC(=S)N(Cc2ccc(C)cc2)Cc2ccccn2)c1  2.6%
26. CCN(CC)CCn1c(/N=C/c2cc(Br)ccc2O)nc2ccccc21  2.8%
27. CCOc1ccc(NC(=O)CN(C)C(=O)Cn2c(=O)cnc3ccccc32)cc1OCC  3.8%
28. CC(Oc1ccc(F)cc1F)C(=O)/C=C/N(C)C (stereo not given)  4.1%
29. Nc1c(-c2cccc(Cl)c2)cnn1-c1cccc([N+](=O)[O-])c1  4.3%
30. CCOC(=O)c1cnc(COc2ccccc2Cl)[nH]c1=O  4.6%
31. O=C(Nc1cccc2ccccc12)c1onc2c1CCCC2  5.7%
32. S=c1[nH]cc(-c2ccc(Cl)cc2)n1-c1ccccc1  6.2%
33. CN(C)/C=C(/C(=O)c1ccc(Cl)c(Cl)c1)c1nnnn1-c1ccccc1  7.2%
34. Cc1ccnc(SCC(=O)Nc2cccc(S(=O)(=O)N3CCOCC3)c2)n1  7.3%
35. O=C(O)Cc1ccc(NCc2ccccc2Cl)cc1  7.8%
36. C/C(=N\NC(=O)c1cc2c(s1)CCC(C)C2)c1cccnc1 (stereo not given)  8.5%
37. CCCNC(=O)c1c(Cl)cnn1-c1ccc(C)cc1  8.9%
38. C=CCOc1nc2c(c(=O)n(C)c(=O)n2C)n1Cc1ccc(Cl)cc1Cl  9.5%
39. COC(=O)c1ccc(S(=O)(=O)NCc2ccccc2)n1C  9.6%
40. N#CC(=C1SC=CS1)c1nc(-c2ccccc2)cs1  9.6%
41. COc1ccc([C@H]2CC(=O)C=C(/C=C/c3ccccc3)C2)cc1  9.7%
42. CN(CC(=O)NCCc1ccccn1)S(=O)(=O)c1ccc(Cl)cc1  10.8%
43. CC(C)c1ccc(/C=C2\NC(=O)NC2=O)cc1  11.8%
44. CCOC(=O)c1c(C)[nH]c(C)c1C(=O)CSc1nc(N)cc(N)n1  13.1%
45. O=C(O)c1cccnc1Sc1ncnc2sc3c(c12)CCC3  15.9%
46. CN(CC(=O)NCC(c1ccccc1)N1CCCC1)S(=O)(=O)c1ccc(Cl)cc1 (stereo not given)  16%
47. O=C(NCC(F)(F)F)c1ccc(S(=O)(=O)NCCc2ccc3c(c2)OCCO3)cc1  19.2%
